Most compounds without a hit are left out; they make up all but 12% or so of the library.
G9a inh = qHTS Assay for Inhibitors of Histone Lysine Methyltransferase G9a; Histone-lysine N-methyltransferase EHMT2 (Homo sapiens), Q96KQ7; G9a H3K9 monomethylation, AlphaScreen, 2 h; Potency, µM (highest dose often 102 µM), actives largely listed as inhibitors; 8.8% of 350,000 active; AID 504332, 2011; also: nearly all actives have a fitted effect of over 75% in size
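Compounds were preincubated with 20 nM G9a for 15 min, after which biotinylated H3K9 peptide (500 nM) and SAM (20 uM) started a 2 h room-temperature reaction. Monomethylated product was quantified by antibody-based AlphaScreen chemiluminescence.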
HP1b chromo inh = HTS for Inhibitors of HP1-beta Chromodomain Interactions with Methylated Histone Tails; AlphaScreen HP1-beta / biotin-H3K9me3 peptide binding; Potency, µM (titrated, usually from 114 µM), actives largely listed as inhibitors; 0.56% of 390,000 active; AID 540317, 2011; also: nearly all actives have a fitted effect of over 70% in size
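HP1-beta protein (50 nM final) preincubated 30 min at room temperature with biotinylated H3(1-18)K9me3 peptide (50 nM) in PBS pH 7.4, 0.01% Tween-20, then compound added for 30 min. AlphaScreen streptavidin donor/nickel chelate acceptor beads (10 ug/mL final), 30 min dark, luminescence read.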
JMJD2A Tudor = qHTS Assay for Inhibitors of JMJD2A-Tudor Domain; Potency, µM (series often up to 114 µM), most hits filed as inhibitors; AlphaScreen JMJD2A-Tudor / H3K4me3 peptide binding; 4.4% of 390,000 active; also: nearly all actives have a fitted effect of over 50% in size
BAZ2B inh = qHTS Assay for Inhibitors of BAZ2B | Bromodomain adjacent to zinc finger domain protein 2B (Homo sapiens), Q9UIF8 | AlphaScreen BAZ2B-H3K14Ac peptide displacement | 4.4% of 360,000 active | AID 504333, 2011 | Potency, µM (titrated, usually from 114 µM), actives largely listed as inhibitors; also: nearly all actives have a fitted effect of over 60% in size
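BAZ2B (50 nM) with biotin-H3(5-23)K14Ac peptide (50 nM) in PBS pH 7.4, 0.01% Tween-20, preformed 30 min, then compound 30 min at room temperature; top concentration 110uM. AlphaScreen streptavidin donor/nickel chelate acceptor beads (10 ug/mL final), 20 min dark, signal read.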
Sfp inh = qHTS Assay for Inhibitors of Bacillus subtilis Sfp phosphopantetheinyl transferase (PPTase); 3.5% of 310,000 active; 4'-phosphopantetheinyl transferase ffp (Bacillus subtilis), Q9F4F7; AID 1490, 2009; Biochemical Sfp PPTase activity, qHTS; Potency, µM, actives largely listed as inhibitors;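 also: the enzyme is Sfp with the accession as filed and its product quenches rhodamine fluorescence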
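Compounds were incubated with enzyme (final 15 nM) for 15 min at room temperature before substrate addition started the reaction. Fluorescence at 525 nm excitation, 598 nm emission was recorded immediately and after 30 minutes.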
Of the large screens only hits and unclear results are named; the others gave an inactive call; ! = a repeat was not active. Calls follow the shape of the dose curve; as a rule, active = well fitted curve in the direction sought with a large enough effect; inconclusive = small, poorly fitted or top-dose-only effect, or another doubt; inactive = no such curve, though single readings can be large; an effect the other way counts as inactive or inconclusive.

COc1ccc(-c2cn(-c3ccc(C)cc3)c(=O)n2CC(=O)Nc2cccc(F)c2)cc1	G9a inh inconclusive, JMJD2A Tudor 79µM, BAZ2B inh inconclusive
O=C(CSc1oc(-c2ccco2)nc1S(=O)(=O)c1ccc(Cl)cc1)c1ccc(Cl)cc1	JMJD2A Tudor inconclusive, BAZ2B inh inconclusive (no result: Sfp inh)
CSc1ccccc1NC(=O)Cn1nc([N+](=O)[O-])c(Cl)c1C	none (no result: G9a inh)
CCOc1cc2c(cc1OCC)C(c1c(F)cccc1Cl)CC(=O)N2 (centres undefined)	none (no result: Sfp inh)
COCCNC(=O)CCn1c(=O)c2cc(OC)c(OC)cc2n(CC(=O)Nc2ccccc2OC)c1=O	none (no result: Sfp inh)
COc1cc(/C=N/S(=O)(=O)CCc2ccccc2)cc(OC)c1O	G9a inh 50µM
CNc1nc(-c2ccc3c(c2)CCN3C(=O)c2ccc(F)cc2)cs1	G9a inh 32µM, BAZ2B inh inconclusive
CCCOc1ccc(C(=O)Nc2ccc3oc(-c4ccc5ccccc5c4)nc3c2)cc1	none (no result: Sfp inh)
Cc1ccc(C(=O)N/C(=C\c2ccc(Br)cc2)c2nc(=S)[nH][nH]2)cc1	JMJD2A Tudor 45µM, BAZ2B inh inconclusive
CCOC(=O)Cc1c[nH]c(=S)[nH]c1=O	JMJD2A Tudor inconclusive, Sfp inh 79µM
CCCCC[C@H](O)/C=C/C=C\C/C=C\CCCCC(=O)O	none (no result: G9a inh, HP1b chromo inh, JMJD2A Tudor, BAZ2B inh)
Cc1cccc(N2C(=O)N(Cc3cccc(C#N)c3)c3ccccc3S2(=O)=O)c1	none (no result: Sfp inh)
Cc1ccc2nc(-c3ccc(O)c(O)c3)cn2c1	HP1b chromo inh inconclusive, JMJD2A Tudor 22µM, BAZ2B inh 50µM, Sfp inh 56µM (no result: G9a inh)
CCN1CCN(c2nc(-c3cccnc3)nc3ccccc23)CC1	G9a inh inconclusive, JMJD2A Tudor 89µM
CC(C)(C)OC(=O)Cc1nnc(-c2cc3ccccc3[nH]2)o1	none (no result: G9a inh, HP1b chromo inh, BAZ2B inh, Sfp inh)
Cc1cccnc1NC(=O)Nc1cccs1	none
CN(C)CCCN(C(=O)c1ccc(S(=O)(=O)N2CCc3ccccc3C2)cc1)c1nc2c(F)cc(F)cc2s1	G9a inh 35µM, JMJD2A Tudor inconclusive, BAZ2B inh inconclusive (no result: Sfp inh)
O=C(Nc1nc2ccccc2n1CCN1CCOCC1)c1ccc(Cl)cc1	none (no result: G9a inh)
OCC(O)C(O)[C@H](O[C@H]1OC(CO)C(O)C(O)C1O)[C@H](O)CO (some centres undefined)	none (no result: G9a inh, HP1b chromo inh, JMJD2A Tudor, BAZ2B inh)
Nc1ncc([N+](=O)[O-])c(Oc2ccccc2F)n1	none
Cc1cccc(-n2nc([N+](=O)[O-])c(=NCc3cccnc3)n2O)c1	none (no result: G9a inh)
Clc1ccc(OCCCn2cncn2)cc1Cl	G9a inh 10µM, JMJD2A Tudor 8.9µM, BAZ2B inh 22µM, Sfp inh inconclusive
COc1ccccc1NC(=O)Cc1nc(CCl)cs1	G9a inh 6.31µM, JMJD2A Tudor inconclusive, BAZ2B inh 56.2µM
O=C(COC(=O)c1ccc([N+](=O)[O-])cc1)NC12CC3CC(CC(C3)C1)C2	none (no result: G9a inh, BAZ2B inh, Sfp inh)
CCCCNC(=O)CCCN1C(=O)CCn2nc(-c3cccn3C)cc21	none (no result: Sfp inh)
Nc1cc(=O)[nH]c(SCC(=O)Nc2cccnc2Cl)n1	none
O=C(N/N=C\c1c(O)ccc2ccccc12)c1cncc(Br)c1	JMJD2A Tudor 56.2µM, BAZ2B inh 35.5µM
CC(C)(C)OC(=O)NC(CC(=O)OCc1ccccc1)C(=O)O (centres undefined)	none
CCCc1nnc(NC(=O)CCC(=O)N2CCN(Cc3ccc(Cl)cc3)CC2)s1	none
O=c1/c(=C\c2cc([N+](=O)[O-])cc([N+](=O)[O-])c2O)sc2nc3ccccc3n12	G9a inh 6.3µM, HP1b chromo inh inconclusive, JMJD2A Tudor 20µM, BAZ2B inh 50µM, Sfp inh 22µM
CC(=O)/C(=N/Nc1ccccc1C)N1CCOCC1	G9a inh 1µM, JMJD2A Tudor 56µM
CCOc1ccc(CNC(=O)CCn2nc(C)c3c(C)n(-c4ccccc4)nc3c2=O)cc1	none (no result: Sfp inh)
CC(=O)c1cc(-c2ccccc2)n(CCC(=O)NC2CCCCC2)c1C	BAZ2B inh 50.1µM!
COc1nsnc1NS(=O)(=O)c1ccc(NC(=S)NC(=O)c2cccnc2)cc1	HP1b chromo inh inconclusive, JMJD2A Tudor 11µM, BAZ2B inh inconclusive, Sfp inh inconclusive (no result: G9a inh)
Cc1ccc(Cl)cc1NC(=O)C1CCN(S(=O)(=O)c2cccc3nonc23)CC1	none (no result: Sfp inh)
c1ccc2c(Nc3ccc4c(c3)OCCO4)c3c(nc2c1)CCCC3	G9a inh inconclusive, JMJD2A Tudor inconclusive, BAZ2B inh inconclusive, Sfp inh 50.1µM
CC(=O)c1cccc(CN2CCCC(C(=O)Nc3ccc(-c4ccco4)cc3)C2)c1 (centres undefined)	G9a inh 10µM, HP1b chromo inh 17.8µM, JMJD2A Tudor inconclusive, BAZ2B inh 39.8µM, Sfp inh 56.2µM
COc1cccc(NC(=O)/C(C#N)=C\c2cn(Cc3ccc(C)cc3)c3ccccc23)c1	none (no result: Sfp inh)
C=CCn1c(SCC(N)=O)nc2ccccc2c1=O	none (no result: G9a inh, BAZ2B inh, Sfp inh)
CCCCC(=O)c1ccc(OC(=O)c2ccc([N+](=O)[O-])cc2)cc1	HP1b chromo inh inconclusive, JMJD2A Tudor 50µM (no result: G9a inh, BAZ2B inh, Sfp inh)
CC1CC(=O)N(c2ccc(C(C)C)cc2)C(=O)C1	none (no result: G9a inh)
NC(=O)Nc1ccc(C(=O)OCC(=O)NC2CCCCC2)cc1	none
Cc1[nH]c2ccc(F)cc2c(=O)c1SC(F)(F)C(F)C(F)(F)F (centres undefined)	G9a inh 31.6µM
COc1ccc(S(=O)(=O)Nc2cc(SCC(=O)O)c(O)c3ccccc23)cc1	G9a inh 2µM, HP1b chromo inh 13µM, JMJD2A Tudor 20µM, BAZ2B inh 40µM, Sfp inh 7.1µM
CC(=O)NC(c1ccc(C)cc1)c1cc([N+](=O)[O-])c2cccnc2c1O (centres undefined)	G9a inh 35µM, JMJD2A Tudor 14µM, BAZ2B inh 4.5µM, Sfp inh inconclusive
COC(=O)c1[nH]c2ccc(C)cc2c1NC(=O)Nc1ccccc1OC	G9a inh 39.8µM, Sfp inh inconclusive
CCOc1ccccc1NC(=O)c1cc(S(=O)(=O)N2CCOCC2)cn1C	none (no result: Sfp inh)
CN(C)c1ccc(-c2noc(C3CC(=O)N(c4ccc5c(c4)OCCO5)C3)n2)cc1 (centres undefined)	none (no result: Sfp inh)
Cc1cccc(CSc2nc3c(c(-c4cccs4)c2C#N)CN(C)CC3)c1	G9a inh inconclusive, JMJD2A Tudor inconclusive
Cc1cc(C(C#N)c2cccc(Cl)c2)n2ncnc2n1 (centres undefined)	G9a inh 8.9µM, JMJD2A Tudor inconclusive, BAZ2B inh inconclusive
CC(=O)N1CCN(C(=O)COC(=O)/C=C/c2ccccc2[N+](=O)[O-])CC1	none (no result: G9a inh, BAZ2B inh, Sfp inh)
CCc1ccccc1NC(=O)CSc1ncc(S(=O)(=O)c2ccccc2)c(=O)[nH]1	none (no result: Sfp inh)
CCOC(=O)c1ccccc1NC(=O)CSc1ncc(CO)n1Cc1ccc(C)cc1	none (no result: Sfp inh)
Cc1c(NC(=O)C(C)OC(=O)c2ncc(Cl)c(Cl)c2Cl)c(=O)n(-c2ccccc2)n1C (centres undefined)	none (no result: Sfp inh)

Bioassay records from PubChem.
